# In all, about 39,000 sequences were measured (“fluorescence intensity (a.u.)”: median about 4,300, highest 2% from about 39,000 on). This is one part of a sample in which the highest values are shown more often than they occur.
# Target: T1, OsSMF1 (Oryza sativa, UniProt Q6ZLB0 1-436)
# T1 sequence: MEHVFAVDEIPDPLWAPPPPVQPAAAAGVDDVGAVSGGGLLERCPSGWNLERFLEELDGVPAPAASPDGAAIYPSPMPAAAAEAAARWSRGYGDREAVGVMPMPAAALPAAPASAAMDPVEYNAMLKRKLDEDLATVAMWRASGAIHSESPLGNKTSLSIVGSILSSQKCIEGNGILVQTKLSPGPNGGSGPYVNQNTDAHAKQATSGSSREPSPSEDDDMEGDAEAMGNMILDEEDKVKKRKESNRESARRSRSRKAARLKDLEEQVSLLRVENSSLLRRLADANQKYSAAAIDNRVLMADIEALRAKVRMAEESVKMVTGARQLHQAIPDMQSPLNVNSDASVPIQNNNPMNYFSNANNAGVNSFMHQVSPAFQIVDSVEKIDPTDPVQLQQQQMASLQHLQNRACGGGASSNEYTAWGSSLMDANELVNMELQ
# Experiment: protein-binding microarray (RPBM); PBS, 2% BSA, 51.3 ng/ul salmon testes DNA, 50 uM zinc acetate, 200 nM TF, 25 C, 1 h; high values mean tight binding
# Settings: protein: recombinant; tags: N-terminal polyhistidine and DsRed monomer fusion (pET32a); chain copies: 2; label: CyDye5-dUTP incorporated in the synthesized complementary strand; 3' TTTTT single-stranded linker to array surface; dsDNA, one strand shown
# Method in brief: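 The binding signal is fluorescence intensity per array feature (arbitrary units). Readings came from an Axon 4000B scanner after a washed, 2% BSA-blocked, double-stranded custom Agilent array had been incubated for 1 h at 25 °C with 200 nM protein and 50 µM zinc acetate. The protein was a Ni–NTA-purified transcription factor fused N-terminally to polyhistidine and DsRed, expressed in E. coli BL21-CodonPlus.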
row,Sequence,binding signal
1,TGGGAGTGCGTGGTGTGCGTGGCGTCGGTTCTTGCGGAGGCGGAGTCACCTAGTGCAG,5410 fluorescence intensity (a.u.)
2,CTAATGCCACGTAAGTGCCACGTGGCATGAAAACCGGGTTCGGAGTCACCTAGTGCAG,46300 fluorescence intensity (a.u.)
3,ATTTCTACCTGACGAAGTGACGATGCACTAGCCAGCTACTCGGAGTCACCTAGTGCAG,3900 fluorescence intensity (a.u.)
4,GCTAGCGCGCATTGACCAAGATCCGATTTGTATGCTAGTGCGGAGTCACCTAGTGCAG,4060 fluorescence intensity (a.u.)
5,TGTTCCTCCACGTCGCTCCGCCGCTCCGCCCGCCTTGCTTCGGAGTCACCTAGTGCAG,5090 fluorescence intensity (a.u.)
6,GATGGAGACCCTGTGCGAACTGACAGTAATAGGGCTGGAACGGAGTCACCTAGTGCAG,39400 fluorescence intensity (a.u.)
7,CCATGTAAGTGTCACGTCAATGCCACGTGAGACGAAGACCCGGAGTCACCTAGTGCAG,12500 fluorescence intensity (a.u.)
8,GGAGGAAAATGGCCCTGATCAGCATCAGGGCAAGTACTATCGGAGTCACCTAGTGCAG,3200 fluorescence intensity (a.u.)
9,GCCGCCGCCGCCGGAGAAGATGATGGTGCCGCTGGATCCGCGGAGTCACCTAGTGCAG,43500 fluorescence intensity (a.u.)
10,TTTGCTCGTTGGCAGCGGCCAGCAGGCACGTGTAACGGCGCGGAGTCACCTAGTGCAG,4190 fluorescence intensity (a.u.)
11,CATTCCTCTCTTTCCCCTCATCCCTATAAATCCAACATTTCGGAGTCACCTAGTGCAG,3440 fluorescence intensity (a.u.)
12,CCTTTTATCCGCTCTACGGACGCAGTCCACGTCAGCCGACCGGAGTCACCTAGTGCAG,39200 fluorescence intensity (a.u.)
13,TTTTCGGATCAAATTGCCACGTAAGCGCCACGTCAGATGACGGAGTCACCTAGTGCAG,16000 fluorescence intensity (a.u.)
14,CATCCCTGGTGCTCTTGGTCTCTTGGCAGCTGTGGAAGGACGGAGTCACCTAGTGCAG,43000 fluorescence intensity (a.u.)
15,TGAAAATGGTGTTGGCATCATAAAATATTTAACCAACCCCCGGAGTCACCTAGTGCAG,3150 fluorescence intensity (a.u.)
16,CTGCAGCAAACGACCAGCCATGTCACAGGTTGTGAAGGTCCGGAGTCACCTAGTGCAG,4600 fluorescence intensity (a.u.)
17,AGAAGAGAATGGAGTGGAGCTGACATGTGGGCTCCACCATCGGAGTCACCTAGTGCAG,3950 fluorescence intensity (a.u.)
18,CGGGAGAGAAGCCCACGTCACTCCCATAAATGGATGTGGACGGAGTCACCTAGTGCAG,9320 fluorescence intensity (a.u.)
19,TGTTGATGGCGTCATTATTTACATGGTATGGTGCATTTGGCGGAGTCACCTAGTGCAG,14600 fluorescence intensity (a.u.)
20,CACTTGATGAGCTCCTCTCCATGTCCTCAAACGTACTGAACGGAGTCACCTAGTGCAG,25100 fluorescence intensity (a.u.)
21,CAAGCAATGCAAGGCAAGAGGTAATTGGCCGTGGAATCCACGGAGTCACCTAGTGCAG,4720 fluorescence intensity (a.u.)
22,GCCGATCCCCGAGGAGGGCGGCGACGTGGAAGGGGAGGGCCGGAGTCACCTAGTGCAG,4090 fluorescence intensity (a.u.)

row,Sequence,binding signal
1,CATCACGCTGACGTGTCCTTTCGTTTGGACACGGACATCTCGGAGTCACCTAGTGCAG,15000 fluorescence intensity (a.u.)
2,TAAAGTAGTTTTACACGTAAATCAGATGCTGACGTCAGCGCGGAGTCACCTAGTGCAG,48600 fluorescence intensity (a.u.)
3,TAGGCAAATTACATGGCATGTGCCACGTCGTTGTTGCACCCGGAGTCACCTAGTGCAG,16500 fluorescence intensity (a.u.)
4,CACCGCCCCATCGATCTCCGCCCGGCCGCCACCAATCTCGCGGAGTCACCTAGTGCAG,3310 fluorescence intensity (a.u.)
5,TGTAGTGTTACAGTATGCCACGTCATCATGCTACGCTATTCGGAGTCACCTAGTGCAG,43900 fluorescence intensity (a.u.)
6,GAGTTGTGCAGCCAAGTCAGCTGCACATGGGGAACAAGCGCGGAGTCACCTAGTGCAG,6520 fluorescence intensity (a.u.)
7,AAGTAGTGTCTATGGTGCCATGTCAATAGGACATCATAATCGGAGTCACCTAGTGCAG,3920 fluorescence intensity (a.u.)
8,GGGATGGCCAGATTGGAACTCAGCAGACTCGCTGATGACTCGGAGTCACCTAGTGCAG,3800 fluorescence intensity (a.u.)
9,CCAAGCAAGCATACAGAGAGCAATAAAAGTATAAAACACACGGAGTCACCTAGTGCAG,4950 fluorescence intensity (a.u.)
10,ATAACCTAATATAAAGTTCGCTCATATGAAAATTTAAACTCGGAGTCACCTAGTGCAG,51600 fluorescence intensity (a.u.)
11,TCCAAGAAAGAAAGGAGAATTATCCGGCAGTTTCAGAGGTCGGAGTCACCTAGTGCAG,22200 fluorescence intensity (a.u.)
12,GCACAACCGCACACGAGACGACGTCACCCACAACCGCACGCGGAGTCACCTAGTGCAG,6040 fluorescence intensity (a.u.)
13,GCAGAGTTCAGAATTTGTTCAGTTTAGGTGCTTCTGTAATCGGAGTCACCTAGTGCAG,55600 fluorescence intensity (a.u.)
14,TGCAAATTGCGAGACGGATTTATTAAGCCTAGTTAATCCGCGGAGTCACCTAGTGCAG,39400 fluorescence intensity (a.u.)
15,GCTTTGGAACTCCTTTAGATTATAATCCAACTCAATTCAACGGAGTCACCTAGTGCAG,4590 fluorescence intensity (a.u.)
16,CCAGGTCCCAGCCAGGGGTTTATTAGCTGATTCAAGACGTCGGAGTCACCTAGTGCAG,14900 fluorescence intensity (a.u.)
17,AATATACAACACTATATTATTAATGCAGTCCAATCGATATCGGAGTCACCTAGTGCAG,37000 fluorescence intensity (a.u.)
18,CAACTGGCCATGTATGCACATGCACCCCAGAGACAACCTACGGAGTCACCTAGTGCAG,3420 fluorescence intensity (a.u.)
19,TCATTGGTATCTCAATGACATGTAGGACCTACATGAGTCACGGAGTCACCTAGTGCAG,8190 fluorescence intensity (a.u.)
20,TCACGCTGACCAAACACCATCTGTTATTCTGTTTGTTTGTCGGAGTCACCTAGTGCAG,3640 fluorescence intensity (a.u.)
21,GGCTTCCCGCGCCACAAGCTTTGCCGCCACCTCCTCCTCGCGGAGTCACCTAGTGCAG,3230 fluorescence intensity (a.u.)
